From PubChem
MITF TRPM1 HTS = activators of MITF-driven TRPM1 promoter reporter, primary screen, cell-based, SK-MEL-5, luciferase, single point | activation, % at 12.5 µM | 300,000 compounds, 0.75% hits | AID 588334, 2011 | SK-MEL-5 TRPM1-promoter luciferase, 24 h; % of positive control, neutral wells = 0;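 active means mean activation of at least 80% with every replicate also reaching 80%; inconclusive means mean reaches 80% but some replicate falls short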;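 further: 0% = neutral control wells and 100% = parthenolide positive control wells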
Wnt act = Wnt/beta-catenin pathway activators, primary screen, cell-based, plate reader, single point | Wnt/beta-catenin reporter cell assay, activator | activation, % at 9.35 µM | 300,000 compounds, 1.2% hits | AID 743398, 2014; in the data active means activation above about 30%, passing the limit was not always enough; inconclusive means no clear call, values can overlap the other calls;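 further: 0% = neutral control wells and 100% = positive control wells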
HSF-1 act = HSF-1 activators, primary screen, NIH3T3-HGL cells, MG132 stress, luminescence, single point; activation, % at 9 µM; NIH3T3-HGL HSF-1 luciferase reporter, 8 h; 100% = twice DMSO control signal; 300,000 compounds, 1.7% hits;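 active means mean replicate activation of at least 50% with a set share of replicates each reaching 50%; inconclusive means only one of those two conditions met; inactive means mean below 50% and too few replicates reaching it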;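 further: 0% = median of the neutral control wells and 100% = twice that signal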
HSF1 inhib = HSF1 inhibitors in luciferase reporter cells, primary screen, cell-based, NIH3T3, luminescence | NIH3T3-HGL HSE-luciferase, MG132-induced, luminescence 8 h; stronger effect = lower value | activity change, negative = inhibition, % at 7.5 µM (by protocol) | 300,000 compounds, 0.77% hits | AID 2098, 2009;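 active means more than half of replicate wells show activity change below -50%, luminescence cut by over half; inconclusive means some wells, but at most half, below -50%; inactive means no replicate well below -50%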;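 further: luciferase reports HSF-1 transcriptional activity via heat shock element; 0% = median of DMSO wells and -100% = zero luminescence signal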
esBAF inh = Bmi1 luciferase reporter increase in mESCs, primary screen, esBAF inhibitor project, mouse ES cells, Bmi1 luciferase knock-in, single point | 24 h; 100% = twice the neutral-well signal | reporter increase, % at 12.5 µM | 350,000 compounds, 2% hits | AID 602393, 2012; in the data active means activation above about 40%; inconclusive means no clear call, values can overlap the other calls;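 further: 0% = median of the plate's neutral control wells and 100% = double that signal; a rise in the Bmi1 reporter signal indicates esBAF inhibition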
The depositor's hits bear a star; ? = inconclusive; / = no result given. Shown are actives, neighbours in structure and some others; about 3.8% of the full set was active somewhere.

SMILES	MITF TRPM1 HTS	Wnt act	HSF-1 act	HSF1 inhib	esBAF inh
O=C1CCn2nc(-c3ccc(Cl)cc3)cc2N1	28.5	-4.2	5.2	13.8	48.2*
COc1ccc(CN(C)C[C@@H]2Oc3ccc(NC(=O)NC(C)C)cc3CC(=O)N([C@H](C)CO)C[C@@H]2C)cc1	/	/	/	/	-13.7
Cc1ccccc1S(=O)(=O)NCC[C@H]1CC[C@H](NC(=O)C2CCC2)[C@@H](CO)O1	/	/	/	/	-4.6
CC(=O)N1C[C@@H]2[C@H](c3ccccc31)[C@H](CO)N2S(=O)(=O)c1ccccc1	/	/	/	/	2.5
N#C[C@H]1[C@@H](c2ccc(/C=C/c3ccccc3)cc2)[C@@H](CO)N1C(=O)C1CC1	/	/	/	/	-6.7
CC1=C(C(=O)Nc2ccccc2C)C(c2cccs2)NC(=S)N1 (stereo not given)	-5.3	/	-61.8	-50.8*	/
CCOc1ccc(N=Nc2ccc(O)c3ncccc23)cc1	-67.1	4.1	89.3*	54.1	-10.1
CO[C@H]1CN(C)C(=O)c2cc(NS(=O)(=O)c3ccccc3)ccc2OC[C@H](C)N(Cc2cccnc2)C[C@H]1C	/	/	/	/	2.0
COc1ccc2c(c1)Cc1sc(NC(C)=O)nc1-2	75.3	/	6.1	-3.5	41.0*
CC(=O)c1cccc(OCc2cc(C(=O)N(C)Cc3ccc(C)o3)no2)c1	42.6	14.8	30.8	13.0	37.8
CO[C@H]1CN(C)C(=O)c2cc(NS(=O)(=O)c3ccccc3C)ccc2OC[C@@H](C)N(C)C[C@@H]1C	/	/	/	/	0.1
COc1ccc(C(CC(=O)Nc2nccs2)n2cccc2)cc1 (stereo not given)	54.6	/	57.8*	32.7	60.6*
CC(=O)COc1ccccc1OC(=O)c1ccco1	/	-4.3	-62.2	-51.1*	-20.1
Cc1cc(C(=O)CSc2nc3ccccc3[nH]2)c(C)n1C	70.5	62.0*	70.8*	38.0	/
CC(C)(C)n1ncc2c(=O)n(CC(=O)c3ccc(Cl)cc3)cnc21	73.6	/	?	25.0	74.5*
C[C@H](CO)N1C[C@H](C)[C@H](CN(C)Cc2cncnc2)Oc2ncc(-c3ccc(F)cc3)cc2C1=O	/	/	/	/	-1.3
C[C@H](CO)N1C[C@H](C)[C@@H](CN(C)S(C)(=O)=O)Oc2ccc(NC(=O)NC3CCCCC3)cc2CC1=O	/	/	/	/	-0.5
C[C@@H]1CN([C@@H](C)CO)C(=O)c2cccc(NC(=O)c3cnccn3)c2O[C@@H]1CN(C)S(C)(=O)=O	/	/	/	/	-4.0
CCOc1cccc(/C=C/c2ccc3cccc(O)c3n2)c1OC	9.9	39.9*	142.7*	121.7	34.3
CCN(Cc1ccncc1)C(=O)c1cc(Br)cc(Br)c1O	-3.7	-1.1	51.1*	11.2	-5.5
COc1ccccc1-c1cn(CC[C@H]2CC[C@@H](NC(=O)C3CCC3)[C@@H](CO)O2)nn1	/	/	/	/	-4.4
CCn1nc(C(=O)OCC(=O)Nc2nc(-c3ccc(OC)cc3)cs2)c2ccccc2c1=O	68.2	/	77.0*	39.9	56.8*
Cc1ccc(OCCOc2cccc(Br)c2)c([N+](=O)[O-])n1	103.0*	/	87.8*	62.0	/
C=C(C)CN(CC)C(=O)CCc1nnc(CCCc2ccccc2)o1	54.9	13.3	?	19.1	/
O=C(NNS(=O)(=O)c1ccccc1)C1CCN(S(=O)(=O)c2ccc(Cl)cc2)CC1	/	-7.8	-5.7	-8.4	6.6
SMILES	MITF TRPM1 HTS	Wnt act	HSF-1 act	HSF1 inhib	esBAF inh
C/C=C/c1cnc2c(c1)C(=O)N([C@H](C)CO)C[C@H](C)[C@@H](CN(C)C(=O)C1CCCCC1)O2	/	/	/	/	0.0
O=C(NCC[C@H]1CC[C@H](NC(=O)c2ccccc2F)[C@@H](CO)O1)c1ccc2c(c1)OCO2	/	/	/	/	1.6
O=C(CSc1nc2ccccc2[nH]1)c1ccccc1F	56.4	?	57.0*	18.3	51.5*
COc1ccccc1C1CC(c2cccs2)=Nc2ccccc2S1 (stereo not given)	2.9	40.8*	10.1	4.0	53.1*
COc1ccc(C(=O)Nc2ccc(S(=O)(=O)N(C)c3ccccc3)cc2)cc1	7.2	2.9	28.3	7.8	/
Cc1cccc(N=Nc2ccc(O)c3ncccc23)c1	-69.7	/	240.8*	230.3	/
ClCCn1cnc2c(SCc3ccccc3Cl)ncnc21	74.7	-12.4	/	/	32.9
O=C(/C=C\Nc1ccccn1)c1ccccc1	/	5.8	22.1	-2.5	-47.7
CC(=O)Nc1ccc(NC(=O)COC(=O)c2ccco2)cc1	5.8	-1.2	-5.1	-15.0	/
O=C(Nc1cccc(-c2csc(Nc3ccccc3)n2)c1)c1ccccc1	106.4*	26.9	22.6	12.7	57.4*
COc1ccccc1-c1noc(CCC(=O)N2CCN(c3cc(C)ccc3C)CC2)n1	9.7	-2.9	/	/	-4.4
O=C(Nc1ccccc1)C1=C[C@@H](C2CC2)C[C@@H](OCc2ccc(CO)cc2)O1	4.7	?	12.6	3.8	59.5*
Cc1cccc(C)c1N1CCN(c2ccc3nnc(C(F)(F)F)n3n2)CC1	8.7	/	129.3*	88.2	/
Oc1ccc(/C=N/N2CCCCC2)cc1O	27.4	-2.3	2.4	0.4	-8.5
Cc1nc2c3cnn(-c4ccc(C)c(C)c4)c3ncn2n1	87.2*	/	?	21.2	/
O=C1c2ccccc2C(=O)c2c1oc(C(F)(F)F)c2C(=O)c1ccccc1	-102.1	/	-80.3	-78.3*	/
Cc1nc2ccc(NC(=O)Cc3ccc(Br)cc3)cc2s1	5.3	2.3	10.2	4.1	/
Cc1ccc(NC(=O)N2C(=O)C3(OCCO3)c3ccccc32)cc1	71.5	/	-9.1	6.9	57.9*
C[C@@H]1CN([C@H](C)CO)C(=O)c2cc(NS(C)(=O)=O)ccc2O[C@H]1CN(C)S(=O)(=O)c1cn(C)cn1	/	/	/	/	0.3
COc1ccccc1N1CCN(/N=C/c2cccc(OC)c2O)CC1	75.0	43.9*	13.0	18.2	/
O=C(CC1C(=O)NCCN1Cc1cccc(Oc2ccccc2)c1)NCCc1ccccn1 (stereo not given)	2.3	-2.5	1.7	-3.4	/
CO[C@@H]1CN(C)C(=O)c2ccc(NC(=O)c3ccccc3F)cc2OC[C@@H](C)NC[C@@H]1C	/	/	/	/	0.2
